Structures are written as SMILES. The campaign covered roughly 52,000 compounds. About 4,300 (8.3%) were called active. This excerpt belongs to a sample that is enriched for actives. A number with no mark means an inactive call. Cut-off read from the data, not from the text of the source: active = survival mostly below about 52% (no sharp cut-off); inactive = mostly above about 56%.

The test system of this test is DeltatarO mutant. The experiment in a line: S. aureus survival, RN4220 and DeltatarO strains – OD600, teichoic acid synthesis inhibitors, primary screen (AID 463173). To be noted: S. aureus RN4220 wild type/DeltatarO growth, OD600, 18 h, active compounds read low, screened at 18.75 µg/mL (by protocol).
As for `CCOc1ccc(NC(=O)C(=O)NCC(c2cccnc2)N2CCc3ccccc32)cc1` (centres undefined), the survival is 44%.
Next, `COc1cc(OC)cc(C(=O)Nc2ccc3oc(-c4cccc5c(Br)cccc45)nc3c2)c1`: 60%; `CCn1cc2nc(SCc3cc(C)ccc3C)n(Cc3ccc(C)cc3)c(=O)c2n1`: 69%; `Nc1nc(OC(C(F)(F)F)C(F)(F)F)nc(OC(C(F)(F)F)C(F)(F)F)n1`: 13% (active).
Next, `COC(=O)c1ccc([C@@H]2Nc3c(OC)ccc(C)c3[C@@H]3C=CC[C@@H]32)cc1`: 49%; `CCc1cccc(C)c1NC(=O)Cn1cc2c(n1)CCCC2`: 99%; `CC(C)c1cc(-c2nc(-c3ccc(Br)cc3)no2)n[nH]1`: 95%.
For `CC1CCN(c2oc(-c3ccc(COc4ccccc4)o3)nc2C#N)CC1` the value was 51%.
Turning to `COc1cccc(NC(=O)Cn2c(=O)n(CC(=O)NCc3ccc(C)cc3)c(=O)c3sccc32)c1`, the survival is 77%.
For `Cc1nc(N)sc1C(C)(C)C` the value was 86%; for `Cn1cc(C(=O)O)c(=O)c2ccccc21`, 80%.
Next, `Nc1nonc1-c1nc2ccccc2n1CC(=O)Nc1cccc(C(F)(F)F)c1`: 95%.
For `COc1ccc(NC(=O)c2c(NCc3cccs3)sc3c2CCCCC3)c(OC)c1` the value was 69%; for `COc1ccc(C(=O)Nc2ccccc2C(=O)OCc2cc(=O)n3c4c(sc3n2)CCCC4)cc1`, 72%; for `O=C(Cc1cccs1)Nc1c(C(=O)Nc2ccc(F)cc2)oc2ccccc12`, 94%.
In the case of `COC(=O)c1c(NC(=O)/C=C/c2ccc(OC)cc2)sc2c1CCC2`, the survival was 102%.
For the compound `CCn1cc(C(=O)NCc2ccc(Cl)cc2)c(=O)c2cc(S(=O)(=O)N3CCc4ccccc4C3)ccc21`, the survival is 64%.
For `COc1ccc(CCn2c(=O)c3cccnc3n(CC(=O)Nc3ccc(C)cc3C)c2=O)cc1OC` the value was 78%.
Next, `CCCNC(=O)c1ccc2c(c1)nc1n2CCCCC1`: 94%; `COc1ccc(-c2cc(C(=O)O)n(Cc3ccccc3)n2)cc1`: 76%.
For `Cc1ccc(NC(=O)CSc2nc3ccc(NC(=O)CCc4ccccc4)cc3s2)cc1` the value was 90%; for `COc1ccc(CNC(=O)c2ccc(CN3C(=O)C(C)=C(c4ccc(C)cc4)S3(=O)=O)cc2)cc1`, 89%; for `Oc1ccc(-c2nnc(SCc3ccc(Cl)cc3)o2)cc1`, 89%.
Take `CC(=O)c1ccc(N2CCN(S(=O)(=O)c3ccc4[nH]c5c(c4c3)CCCC5)CC2)cc1`: the survival was 64%.
For `COC(=O)c1c(-c2ccc(Cl)cc2)noc1N1CCN(c2ccc(C(C)=O)cc2)CC1` the value was 81%; for `Cc1cccc(NC(=O)c2ccc(F)c(S(=O)(=O)N3CCC4(CC3)OCCO4)c2)c1`, 72%.
Next, `COc1ccc(OCc2nc3ccccc3n2C(C)c2ccccc2)cc1` (centres undefined): -15% (active).
On to `O=C1CC(c2nc3ccccc3n2CCCOc2ccccc2)CN1c1ccc(F)cc1` (centres undefined), for which the survival is 97%.
Next, `COc1cccc(-c2ccc3c(N)c(C(=O)Nc4ccc(Cl)cc4F)sc3n2)c1`: 59%; `CCS(=O)(=O)Nc1ccc(-c2cn3ccsc3n2)cc1`: 17% (active); `Cc1cc(=O)[nH]c(SCC(=O)N2CCN(c3ccccc3)CC2)n1`: 81%.
As for `Cc1nc(SC(C)C(=O)Nc2ccccc2Cl)cc(-c2ccccc2)n1` (centres undefined), the survival is 61%.
Consider `Cc1ccccc1Cn1c(-c2cccs2)nc2ccccc21`, for which the survival was 19% (active).
For `Cc1ccc(-c2onc(C)c2C)cc1S(=O)(=O)NC1CCC(C)CC1` (centres undefined) the value was 82%; for `CCOc1ccc(S(=O)(=O)N(CC(=O)Nc2cccnc2)c2ccccc2)cc1`, 114%.
For `CCc1ccc2oc(C(=O)NCc3ccccc3)cc(=O)c2c1` the value was 66%; for `Cc1cc2c(cc1S(=O)(=O)N(CCO)Cc1ccccc1)OCC(=O)N2`, 46% (active).
Next, `CCS(=O)(=O)c1nc(S(=O)(=O)c2ccc(C)cc2)c(NCCCOC)s1`: 97%; `COC(=O)c1ccccc1NC(=O)c1cc(CN2CCCC2)on1`: 75%.
Take `CCOC(=O)c1c(Nc2ccccc2)nnc(-c2ccccc2)c1-c1ccccc1`: the survival was 6% (active).
For `CCOc1ccc(S(=O)(=O)N(CC(=O)Nc2ccc3c(c2)OCO3)c2ccccc2)cc1` the value was 72%; for `Cc1cc(C)cc(OCc2cc(=O)n3cc(C)sc3n2)c1`, 81%; for `CCN1CCN(CCCNC(=O)c2cnn(-c3ccc(C)cc3C)c2C2CCN(C(=O)OC(C)(C)C)CC2)CC1`, 144%.
For `Cc1cccc(N(CC(=O)Nc2cccc(Cl)c2C)S(C)(=O)=O)c1C`, the survival was 61%.
For `CCCNC(=O)Cn1nc(-c2ccc(C)cc2)c2cnc3ccc(CC)cc3c21` the value was 37% (active).
Next, `Cc1cccc(C(=O)Nc2ccc(N3CCC(CCN4CCOCC4)CC3)c(C(=O)O)c2)c1`: 66%.
For `CCOC(=O)c1c(Nc2ccc(C)c(C)c2)nnc(-c2ccccc2)c1-c1ccccc1` the value was -5% (active); for `CCCCN(CCCNC(=O)CN1N=C(c2ccccc2)CCC1=O)c1ccccc1`, 88%; for `CC(C)CCOc1ccc(C(=O)Nc2sc3c(c2C#N)CCCCC3)cc1`, 127%.
With `CCOc1ccc(NC(=O)N(C(C)C)C2CCN(C(C)=O)CC2)cc1`, the survival was 76%.
For `CCC(C)Cn1c(/C=C/c2ccccc2)nc2ccccc21` (centres undefined) the value was -1% (active); for `CC(=O)Nc1c(C)nn(-c2ccccc2)c1N1CCC(C(=O)NCc2ccccc2Cl)CC1`, -2% (active); for `COc1ccc(C(=O)CSc2nc(C)cc(C)n2)cc1C`, 104%.
Next, `COc1cccc(CN(C(=O)c2cccc(C)c2)C2CCS(=O)(=O)C2)c1` (centres undefined): 65%; `CC(C)Oc1ccc(CNC(=O)c2cnc3sc(N4CCCCC4)nn3c2=O)cc1`: 124%; `COC(=O)c1sc(N2C(=O)c3oc4cc(C)c(C)cc4c(=O)c3C2c2ccccc2F)nc1C` (centres undefined): 70%.
Regarding `CCOc1ccc(CNC(=O)c2ccc3oc(=O)n(Cc4ccccc4)c3c2)cc1`, the survival is 79%.
`Cc1nn(-c2ccc(F)cc2)c(-n2cccc2)c1C(=O)NCCc1ccc(Cl)cc1`: the survival was 68%.
Next, `Cn1c(=O)c2c(nc(Oc3ccc(C#N)cc3)n2Cc2ccc(Cl)cc2Cl)n(C)c1=O`: 106%; `COc1ccc(CNC(=O)c2cn(-c3cccc(OC)c3)c(=O)c3ccccc23)cc1`: 67%.
Next, `CCOc1ccc(NC(=O)c2cnn3c2NC(c2cccc(OC)c2)=CC3c2ccccc2)cc1` (centres undefined): 49%; `O=C(NCCc1ccc(Cl)cc1)c1ccc(Cn2c(=O)c3cccn3c3cccnc32)cc1`: 43% (active); `CCc1nnc2c3ccccc3nc(Nc3ccc(C(C)=O)cc3)n12`: 78%.
Consider `COc1ccc(-c2onc(C)c2C)cc1S(=O)(=O)NCCc1ccccc1`, for which the survival is 90%.
Next, `COc1ccc(-n2nc(C(=O)Nc3ccc(C)cn3)c3c4ccccc4n(C)c3c2=O)cc1Cl`: 98%; `N#Cc1c(-n2ncnc2-c2cccc(Cl)c2)sc2c1CCCCC2`: 61%.
As to `CCOc1ccc(-c2cnc(NCc3ccc(C(F)(F)F)cc3)n2C)cc1`, the survival was -3% (active).
Next, `COc1ccc(CCNS(=O)(=O)c2ccc(N3CCCCS3(=O)=O)cc2)cc1`: 79%; `CCCS(=O)(=O)N1CCCC(C(=O)NCCOC)C1` (centres undefined): 55%; `COc1cc(C2Nc3ccccc3-c3cc(C)nn32)ccc1O` (centres undefined): 121%.
For `Cc1ccccc1Cc1c(C)nc2nc(SCC(=O)NC(C)c3ccccc3)nn2c1C` (centres undefined) the value was 57% (active).
Regarding `Cc1ccc(NC(=O)CCCc2nc(-c3ccco3)no2)cc1Cl`, the survival is 80%.
Turning to `Cc1ccc(NC(=O)c2ccc3c(O)c(S(=O)(=O)c4ccccc4)c(=O)[nH]c3c2)cc1Cl`, the survival is 78%.
For `O=C(Nc1ccc(N2CCC(N3CCCCC3)CC2)c(C(=O)O)c1)c1ccc(Br)cc1` the value was 101%.
For the compound `CC1=C(c2ccc(C)cc2)S(=O)(=O)NC1=NCCCN1CCN(c2ccc(F)cc2)CC1`, the survival is 69%.
Next, `COc1ccc(-c2cc(-c3ccccc3)nc(SCC(=O)Nc3ccccc3F)c2C#N)cc1`: 140%; `O=C(Nc1ccc2nc(SCC(=O)N3CCCC3)sc2c1)c1cccc(Br)c1`: 57%; `COC(=O)C1=CN(C2CC2)C=C(C(=O)OC)C1c1ccsc1`: 60% (active).
For `O=C(Cc1ccccc1)NC1CCN(S(=O)(=O)c2cccc(F)c2)CC1` the value was 80%; for `CC(NC(=O)c1ccccc1)c1nc2ccccc2n1Cc1ccc(Cl)cc1` (centres undefined), 83%.
Next, `COCCn1c(COc2cccc(OC)c2)nnc1SCC(=O)NC1CCCC1`: 82%; `CC1CCN(c2nc3c(S(=O)(=O)c4cccc(Cl)c4)nnn3c3ccsc23)CC1`: 81%; `Cc1ccc(C)c(-c2nn(CC(=O)Nc3cc(F)ccc3F)c(=O)c3c2CCCC3)c1`: 41% (active).
With `CCOc1ccc(-n2c(=O)c3c(C)c(C)sc3n(CC(=O)Nc3ccc(CC)cc3)c2=O)cc1`, the survival is 46% (active).
Next, `Oc1ccccc1Nc1nc2ccccc2n2nnnc12`: 80%.
For the compound `CCOC(=O)c1c(-c2ccccc2)oc2ccc(NS(=O)(=O)c3ccc(OC)cc3)cc12`, the survival is 60%.
Next, `Cc1cccc(-c2c3c(nc4ncnn24)-c2ccccc2C3=O)c1`: 74%; `O=C1CC(c2nc3ccccc3n2CCCCOc2ccccc2)CN1c1ccccc1Cl` (centres undefined): 58%; `Cc1scc(CN2CCN(c3ccc(F)cc3)CC2)c1C`: 64%.
Next, `COC(=O)c1sc(-c2ccccc2)cc1NC(=O)Nc1ccccc1Cl`: 43%; `CC(C)c1ccc(S(=O)(=O)NCc2ccc3c(c2)CCN3C(=O)c2ccccc2)cc1`: 87%.
`COc1ccc(NC(=O)Cn2cnc3sc(C)c(S(=O)(=O)N4CCN(C)CC4)c3c2=O)cc1OC`: the survival is 167%.
`CCc1ccc(OCC(=O)Nc2ccc(Cl)c(-c3nc4cc(C)cc(C)c4o3)c2)cc1`: the survival is 35% (active).
For `COc1ccc(Br)cc1C1Sc2ccccc2NC2=C1C(=O)c1ccccc12` (centres undefined) the value was 31% (active).

The values are drawn from PubChem BioAssay AID463173 (ICCB-Longwood Screening Facility, Harvard Medical School, 2010).
